Compound activity from PubChem BioAssay.
A selection: hits, their analogues and other compounds. The true share with any hit is near 8.9%.
D3 antag: blocks the human D3 dopamine receptor; P35462; D3R cells, DiscoveRx beta-arrestin luminescence, antagonist mode; hits give low values; max response, negative = inhibition, %; hit rate 2.5% among 360,000; AID 652054; in the data active = max response below about -50%; inconclusive = no clear call, values can overlap the other calls; also: % is scaled to controls: 0 for no effect and ±100 for the full control effect
Target sequence (P35462 whole entry, looked up): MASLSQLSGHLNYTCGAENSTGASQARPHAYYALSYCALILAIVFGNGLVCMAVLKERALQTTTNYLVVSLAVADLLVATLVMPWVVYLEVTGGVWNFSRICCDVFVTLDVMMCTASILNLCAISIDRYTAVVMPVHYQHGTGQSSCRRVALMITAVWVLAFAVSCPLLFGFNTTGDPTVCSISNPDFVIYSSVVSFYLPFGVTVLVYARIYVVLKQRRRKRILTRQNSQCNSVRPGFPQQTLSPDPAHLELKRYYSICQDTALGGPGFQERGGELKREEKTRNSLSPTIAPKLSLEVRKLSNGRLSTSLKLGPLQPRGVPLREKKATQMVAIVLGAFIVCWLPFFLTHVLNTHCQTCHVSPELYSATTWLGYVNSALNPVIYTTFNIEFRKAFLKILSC
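Cells plated overnight at 1500 cells/well, then exposed to library compounds with dopamine controls for 90 minutes at 37 degrees C. DiscoveRx reagent added for 30–60 minutes at room temperature; luminescence read, quantitative HTS format.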
D3 ag: agonists of human D3 dopamine receptor. P35462. D3R DiscoveRx beta-arrestin cells, luminescence, 90 min. max activation, %. hit rate 0.58% among 410,000. AID 652048; in the data active = max activation above about 30%; also: 0% is about no effect
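Agonist-mode cell screen: cells plated at 1500/well and incubated overnight at 37 °C, then exposed to library compounds for 90 min at 37 °C. Detection reagent was added for 30–60 min at room temperature, and luminescence was read.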
KB-V1 MDR tox: kills drug-selected multidrug resistant KB-V1 cells; KB-V1 MDR cells viability, CellTiter-Glo, 72 h; Potency, µM (top dose mostly 46.1 µM), most hits filed as cytotoxic; hit rate 3.4% among 400,000; AID 1347076; also: potency is read from the fitted curve at half-maximal effect; % is scaled to controls: 0 for no effect and ±100 for the full control effect; nearly all actives have a fitted effect of over 60% in size
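Cells of the MDR subline KB-V1 are plated, dosed with compound at multiple concentrations, and incubated 72 h at 37 degrees C; CellTiter-Glo is then added and luminescence read after 10 min.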
MCF10A rerep: inducers of DNA re-replication in MCF 10A breast cells | Potency, µM (doses to about 46.1 µM), inactives show at the top dose activity, positive = re-replication, usual class: activators | MCF 10A DNA re-replication, Hoechst nuclear intensity, 48 h | hit rate 2.9% among 350,000; also: potency is read from the fitted curve at half-maximal effect; % of control where 0% means no effect; nearly all actives have a fitted effect of over 50% in size
KB-3-1 cytotox: kills parental KB-3-1 adenocarcinoma cells; KB-3-1 viability, CellTiter-Glo ATP luminescence, 72 h; Potency, µM (titrated, usually from 46.1 µM), actives largely listed as cytotoxic; hit rate 1.4% among 400,000; AID 1347075; also: potency is read from the fitted curve at half-maximal effect; % is scaled to controls: 0 for no effect and ±100 for the full control effect; nearly all actives have a fitted effect of over 60% in size
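Parental KB-3-1 viability, qHTS format: 72 h compound exposure, 37 °C; CellTiter-Glo; media-only wells and DMSO plates as controls; concentration-effect fits on corrected data.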
SW480 rerep: inducers of DNA re-replication in SW480 colon cancer cells | SW480 DNA re-replication, Hoechst DNA content imaging, 48 h | Potency, µM (top dose mostly 46.1 µM), for inactives: top-dose re-replication activation, most hits filed as activators | hit rate 1.8% among 340,000 | AID 624297; also: potency is read from the fitted curve at half-maximal effect; % of control where 0% means no effect; nearly all actives have a fitted effect of over 55% in size
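Quantitative HTS format with DMSO vehicle controls; 48 hr drug incubation at 37 C, then 40 min Hoechst staining and scanning imager measurement at 405 nm excitation.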
* marks the source's active call; other numbers are inactive results; i = inactive; ? = inconclusive; . = not tested or not shown; ! = not confirmed by another sample; [ ] = dose if it differs, or a comment. Unless noted, calls follow the shape of the dose curve; as a rule, active = well fitted curve in the direction sought with a large enough effect; inconclusive = small, poorly fitted or top-dose-only effect, or another doubt; inactive = no such curve, though single readings can be large; an effect the other way counts as inactive or inconclusive.

SMILES	D3 antag	D3 ag	KB-V1 MDR tox	MCF10A rerep	KB-3-1 cytotox	SW480 rerep
COCOc1cccc(CN2CCC(C)(Oc3cccc(C#N)c3)C2)c1 (stereo unspecified)	-50*	-18	i	.	i	.
COc1ccc(/C=C2/NC(=O)N(Cc3ccccc3F)C2=O)cc1OC	40	0	i	-2%	i	-4%
COc1ccc(Oc2ccc3c(C(F)(F)F)cc(C(F)(F)F)nc3n2)cc1	-21	-10	16µM*	6%	i	1%
Cc1cccc(C2C=C(c3ccc(C)c(C)c3)Nc3nnnn32)c1 (stereo unspecified)	.	-16	?	.	21µM*	.
CNc1ccc(Br)cc(C(=O)/C=C/c2cccc(Cl)c2Cl)c1=O	-14	3	?	16µM*	16µM*	4%
Cc1nc2c(o1)CCc1ccccc1C2N1CCN(C)CC1 (stereo unspecified)	-54*	-13	i	1%	i	-4%
CCOC(=O)c1sc(NC(=O)c2nc3nc(C)cc(C(F)F)n3n2)c(C(=O)OC(C)C)c1C	.	7	i	.	i	.
Cc1cccc(-n2c(=O)c3c(c4cc(C)ccc4n3C)n(Cc3ccccc3F)c2=O)c1	.	-7	i	.	i	.
Cc1cc(Nc2cccc(C(F)(F)F)c2)nc2ccc(NC(=O)c3cccc(Cl)c3)cc12	.	2	i	.	?	.
CC(C)c1ccc(Nc2nc3c(S(=O)(=O)c4ccc(Br)cc4)nnn3c3ccsc23)cc1	.	-4	i	.	i	.
CC1(C)Cc2c(sc3nc(-c4cccs4)n(N)c(=O)c23)CO1	9	20	8.2µM*	?	i	?
O=C(Nc1cccc(F)c1)c1ccc(-c2ccccc2)s1	.	-7	i	.	i	.
O=C(O)Cn1c2ccccc2c2n[nH]c(=S)nc21	-12	5	i	1%	i	5%
Cc1cc(Br)ccc1OCCN1CCCC1	-69*	-3	i	15%	i	4%
Cc1c(C(=O)NC(C)CN2CCCCC2)oc2ccccc12 (stereo unspecified)	-77*	-54	i	2%	i	0%
NC1=NC2(CCCCC2)N=C(Nc2ccc(Br)cc2)N1	-7	-9	i	12%	23µM*	-50%
Cc1cc(C)cc(OCC(=O)Nc2ccc3c4c(cccc24)CC3)c1	-15	10	i	?	i	1%
CCN1CCSc2ccc(C(=O)NCc3ccc(OC(C)C)cc3)cc21	-77*	-13	i	-2%	i	-6%
CCN(CC(O)Cn1c2ccccc2c2ccccc21)S(=O)(=O)c1ccc(C)cc1 (stereo unspecified)	2	-4	?	?	?	?
CCOC(=O)N1CCC(N2CCN(c3cc(C)ccc3C)CC2)CC1	?	-19	23µM*	4%	i	-3%
CSc1ccc(CCNC(=O)CCn2c(=O)c3cccn3c3ccc(F)cc32)cc1	.	1	.	.	.	.
O=C(CCNC(=O)c1ccccc1Cl)Nc1cccc(S(=O)(=O)N2CCCCC2)c1	22	1	i	6%	i	-6%
Cc1cc(NC(=O)CCSc2nc(-c3ccco3)cc(C(F)(F)F)n2)no1	-4	7	i	-11%	i	-31%
CCC(C)(C)n1nnnc1C(c1cc2ccc(C)cc2[nH]c1=O)N(Cc1cccnc1)Cc1ccco1 (stereo unspecified)	-10	-15	21µM*	?	i	?
COc1ccc(CCCNC(=O)C2Cc3c(-c4cccc(C(C)=O)c4)ccnc3O2)cc1 (stereo unspecified)	-2	-2	21µM*	.	6.5µM*	.
SMILES	D3 antag	D3 ag	KB-V1 MDR tox	MCF10A rerep	KB-3-1 cytotox	SW480 rerep
CC1(C)CC(=O)C(C=Nc2ccccc2C(=O)O)=C(O)C1	19	1	i	-2%	i	7%
CCCC(=O)OCc1cnc(C)c2oc(=O)c(C(=O)Nc3ccc(F)cc3C)cc12	.	6	i	.	i	.
COc1ccc(C(=O)NC(=S)NNC(=O)c2ccccc2O)cc1	17	38*	?	23µM*	?	13%
Cc1cc(C)c2c(N)c(C(=O)c3ccc(Cl)cc3)sc2n1	23	-5	?	-33%	i	15%
COc1ccc(CN2CCN(C(=O)c3ccc(S(=O)(=O)NCc4ccco4)cc3)CC2)cc1F	28	8	i	19%	?	-8%
CC1(C(=O)NS(=O)(=O)c2ccc(C#N)cc2)CCN1C(=O)Cc1ccsc1 (stereo unspecified)	-2	-7	i	.	i	.
O=C(NCC1CCCO1)C(=O)NCC(c1ccco1)N1CCN(c2ccc(F)cc2)CC1 (stereo unspecified)	4	-4	8.2µM*	0%	i	-61%
COc1ccc(C=O)cc1COc1ccc2c(c1)OCO2	-3	-4	?	?	?	3.7µM*
CCCSc1cc(NCCOC(=O)CCC)c([N+](=O)[O-])c2nonc12	-14	1	i	?	i	8%
CC(CNC(=O)c1ccc2nc(Cc3ccccc3)oc2c1)c1ccccc1 (stereo unspecified)	.	-21	i	.	?	.
CCN(c1ccccc1)S(=O)(=O)c1ccc(Cl)c(NC(=O)CSc2ncn[nH]2)c1	-22	-5	23µM*	16%	i	2%
COc1ccc(N2CCN(CCCNC(=O)CCC(=O)N3CCOc4ccc(Cl)cc43)CC2)cc1	?	-14	i	15%	?	-1%
c1ccc(CCN(Cc2ccccc2)C2CCN(C3CCCC3)CC2)cc1	-65*	-17	i	22%	i	-2%
COCCn1c(C)cc(/C=C(\C#N)C(=O)OCC(=O)Nc2ccc(S(N)(=O)=O)cc2)c1C	10	10	i	16µM*	i	-33%
CCOc1cc(C(=O)NCc2ccc3c(c2)CCN3C(=O)c2ccc(F)cc2)cc(OCC)c1OCC	.	8	i	.	i	.
O=[N+]([O-])c1cncc([N+](=O)[O-])c1Nc1cccc(O)c1	-10	-6	23µM*	29%	?	?
COc1cc(Cl)c(C)cc1NC(=O)c1cc2c(Cl)nc3ccc(C)cc3c2s1	.	5	.	.	.	.
S=c1[nH]nc(-c2ccco2)n1/N=C/C(Cl)=C/c1ccccc1	-27	-1	i	7.3µM*	i	?
O=C(NC1CCN(Cc2nnnn2CCc2ccccc2)CC1)c1ccccc1F	-4	3	16µM*	1%	i	-6%
O=C(NCCc1ccccc1)c1cc2sccc2n1Cc1ccc(F)cc1	.	-17	i	.	i	.
CCOc1ccc(C(C)(C)C)cc1S(=O)(=O)n1nc(C)cc1C	-50*	-1	i	-13%	i	0%[9.22 µM]
COc1ccc(OC)c(NC(=O)Cn2c(=O)n(-c3ccc(Cl)cc3)c(=O)c3c(C)c(C)sc32)c1	.	1	?	.	i	.
COc1ccccc1NC(=O)CCN1C(=O)C2C3CCC(C3)C2C1=O (stereo unspecified)	17	15	.	-2%	.	0%
